The campaign covered roughly 350,000 compounds. About 31,000 (8.9%) were called active. Another 15% or so got no clear call; they are omitted. This excerpt belongs to a sample that is enriched for actives. A number with no mark means an inactive call. Calls come from the whole dose curve; as a rule, active = well fitted inhibition curve with a large enough effect; inconclusive = small, poorly fitted or top-dose-only effect; inactive = no such curve, though single readings can be large or run the other way.
Target: Histone-lysine N-methyltransferase EHMT2 (Homo sapiens) (UniProt Q96KQ7)
Experiment: qHTS Assay for Inhibitors of Histone Lysine Methyltransferase G9a; note: nearly all actives have a fitted effect of over 75% in size
Details: G9a H3K9 monomethylation, AlphaScreen, 2 h; series mostly up to 59 µM; activity, negative = inhibition: at the top concentration
How it was run: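 Compounds were preincubated with 20 nM G9a for 15 min, after which biotinylated H3K9 peptide (500 nM) and SAM (20 uM) started a 2 h room-temperature reaction. Monomethylated product was quantified by antibody-based AlphaScreen chemiluminescence.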
% is set by controls: 0 for no effect and ±100 for the full control effect; potency is the fitted concentration of half-maximal effect.

Histone-lysine N-methyltransferase EHMT2 (Homo sapiens), sequence (Q96KQ7 913-1193 limits assumed): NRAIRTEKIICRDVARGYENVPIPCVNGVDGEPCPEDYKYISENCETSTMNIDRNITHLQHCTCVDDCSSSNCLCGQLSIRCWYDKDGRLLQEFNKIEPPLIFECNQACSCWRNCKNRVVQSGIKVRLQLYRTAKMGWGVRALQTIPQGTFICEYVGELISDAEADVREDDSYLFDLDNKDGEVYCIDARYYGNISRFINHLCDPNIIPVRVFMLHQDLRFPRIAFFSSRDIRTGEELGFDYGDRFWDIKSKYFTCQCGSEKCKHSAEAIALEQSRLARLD

| Structure (SMILES) | activity, negative = inhibition | Potency |
| --- | --- | --- |
| COC(=O)CN1C(=O)C(C)(C)Oc2ccc(C(=O)Nc3cccc(OC)c3)cc21 | 15.9% [at 102 µM] |  |
| Cc1ccccc1OCC(=O)NNC(=O)c1ccc(-n2cncn2)c([N+](=O)[O-])c1 | 21.2% [at 102 µM] |  |
| O=S(=O)(NCC1OCCc2ccccc21)c1ccccc1 (configuration not stated) | -24.8% [at 2.33 µM] |  |
| COC(=O)Cn1cc(C(=O)c2cccs2)c2ccccc21 | 10.8% [at 12.7 µM] |  |
| CCOC(=O)c1c(C)[nH]c(C)c1S(=O)(=O)N1CCC(C(=O)Nc2ccc(C)c(Cl)c2)CC1 | -2.96% |  |
| COc1ccc(C2CC(=O)NC(=O)C2)cc1 | 53.6% [at 102 µM] |  |
| O=C(CSc1ccccc1)Nc1cccc(S(=O)(=O)N2CCCCC2)c1 | 14.6% [at 12.7 µM] |  |
| O=C(O[C@H]1[C@H](Cc2ccccc2)NS(=O)(=O)[C@H]2C[C@@H]3C=C[C@]12O3)c1ccc([N+](=O)[O-])cc1 | -6.93% [at 2.33 µM] |  |
| Cc1c(NC(=O)C(C)(C)C)cccc1-c1nc2ccccc2s1 | 2.75% |  |
| Cc1ccc(-n2ncc3c(N4CCC(C(N)=O)CC4)ncnc32)cc1 | -5.29% |  |
| CC(=O)c1ccc(NC(=O)CSc2nnc(NC(=O)Nc3ccccc3)s2)cc1 | -21.1% |  |
| O=C(Nc1ccc2c(c1)OCO2)C1CC(c2c(F)cccc2Cl)=NO1 (configuration not stated) |  | 44.7 µM (active) |
| O=C(O)C1CCCN1S(=O)(=O)c1ccc2c(c1)CCC2 (configuration not stated) |  | 56.2 µM (active) |
| Cc1cc(SCc2c(F)cccc2Cl)nc(=O)[nH]1 | -5.25% [at 0.501 µM] |  |
| COc1ccc(C)cc1NC(=O)CCS(=O)(=O)c1cccc2nonc12 | -1.53% [at 102 µM] |  |
| COc1ccc(S(=O)(=O)c2c(Nc3cccc(Cl)c3)sc(C(=O)c3ccccc3)c2N)cc1 | 1.28% |  |
| O=C(Oc1ccccc1C(=S)N1CCCCC1)c1cc([N+](=O)[O-])cc([N+](=O)[O-])c1 |  | 3.55 µM (active) |
| O=C(N/N=C/c1ccc(Br)o1)c1cncc(Br)c1 | -6.67% |  |
| O=C(CN1CCN(c2ccc(Cl)cc2)CC1)N1CCCC1 | 12.3% |  |
| CC1CCCC(NC(=O)c2cc(S(=O)(=O)N3CCCCC3)ccc2Cl)C1C (configuration not stated) | 12.6% [at 12.7 µM] |  |
| CC(C)C(=O)Nc1nc2c(s1)CC(C(C)(C)C)CC2 (configuration not stated) | -22.5% |  |
| CCn1c(CNC(=O)C23CC4CC(CC(C4)C2)C3)nnc1SCC(=O)Nc1ccc(OC)cc1 | 4.32% |  |
| CC(C)CN(C(=O)Cn1c(=O)cnc2ccccc21)C1CCS(=O)(=O)C1 (configuration not stated) | 2.69% [at 102 µM] |  |
| CCOC(=O)c1cccc(NS(=O)(=O)c2cc(-c3cnc(C)o3)ccc2OC)c1 | 3.04% |  |

| Structure (SMILES) | activity, negative = inhibition | Potency |
| --- | --- | --- |
| CCCN(CC1CC1)C(=S)NC(=O)c1ccccc1Br | -20% |  |
| COC(=O)c1nn(-c2cccc(Cl)c2)ccc1=O | -32% [at 102 µM] |  |
| COc1ccc(/C=C(\C#N)C(=O)OCC(=O)N(C)C2CCS(=O)(=O)C2)cc1 (configuration not stated) | 1.94% [at 102 µM] |  |
| COc1cc(NC(=O)c2ccc(-c3csc(C)n3)cc2)c(OC)cc1Cl | -6.85% [at 102 µM] |  |
| CCc1ccccc1NC(=O)Cn1c(=O)n(CC2CCC(C(=O)NCCc3ccccc3)CC2)c(=O)c2ccccc21 (configuration not stated) | -0.279% |  |
| Cc1csc(Nc2ccc(Cl)cc2)[n+]1-c1ccc(Cl)cc1 |  | 20 µM (active) |
| CCn1c(=O)cc(SCC(=O)NCc2ccc3c(c2)OCO3)c2ccccc21 | -1.7% [at 102 µM] |  |
| C=CCn1c(=S)sc2c(=O)[nH]c(C)nc21 | -0.441% [at 102 µM] |  |
| CCC(c1nnnn1Cc1ccco1)N(Cc1cc2cc(OC)ccc2[nH]c1=O)C1CCCCC1 (configuration not stated) |  | 3.16 µM (active) |
| CN(C)C(=O)c1nc2ccc(Cl)cn2c1CN1CCN(c2ncccn2)CC1 | 13.2% [at 102 µM] |  |
| COCCCn1c(SCC(=O)Nc2ccccc2)nnc1-c1ccncc1 | 19.9% |  |
| Cc1c(NC(=O)CSc2nnc(-c3cccnc3)n2N)c(=O)n(-c2ccccc2)n1C | 24.5% [at 12.7 µM] |  |
| CC(Cc1ccccc1)C(=O)N(C)Cc1ccccc1 (configuration not stated) | -4.83% [at 102 µM] |  |
| CCOc1ccc(N(C)S(=O)(=O)c2cc(-c3cnc(C)o3)ccc2OC)cc1 | 4.14% |  |
| CCOc1ccc(/C=N/NC(=O)CSc2ccccn2)cc1O | 6.98% [at 102 µM] |  |
| CCOc1cc(C(=O)OCC(=O)Nc2cccc(C)c2)ccc1OCC(=O)N1CCOCC1 | 24% |  |
| CCOc1ccc(NS(=O)(=O)c2ccc(C(=O)NCC(c3ccccc3OC)N3CCCC3)cc2)cc1 (configuration not stated) |  | 1.26 µM (active) |
| Cc1ccc(C(=O)OCC(=O)Nc2ccc(Cl)cn2)cc1S(=O)(=O)N1CCOCC1 | -29% [at 102 µM] |  |
| O=C(CSCc1cnn(-c2ccccc2)c1-n1cccc1)NCc1ccc(Cl)cc1 | -27.5% |  |
| COc1cc(Cl)c(C)cc1NC(=O)CCc1nc2cccnc2n1Cc1cccs1 | -19.7% |  |
| COc1ncnc2c1N=C1CC(C)(C)CC(N)=C1S2 |  | 3.16 µM (active) |
| C=CCc1cccc(/C=N/NC(=O)COc2ccc(-n3cnnn3)cc2)c1O | -11.3% [at 102 µM] |  |
| COc1ccc(Nc2nnc(C)c3ccccc23)cc1 | -4.39% [at 102 µM] |  |
